# Records with an inconclusive call do not appear. A call without a number means that no potency is given here. Calls of active or inactive are those of the source. Calls follow the shape of the dose curve; as a rule, active = well fitted curve in the direction sought with a large enough effect; inconclusive = small, poorly fitted or top-dose-only effect, or another doubt; inactive = no such curve, though single readings can be large; an effect the other way counts as inactive or inconclusive.
# Experiments:
# [1] = Primary qHTS for inhibitors of nuclear receptor binding SET domain protein 2 (NSD2) in an isogenic RCH-ACV NSD2 p.E1099K mutant (9B) (AID 1645876); conditions: RCH-ACV NSD2 E1099K (9B) viability, CellTiter-Glo, 72 h; series mostly up to 44.9 µM; also: nearly all actives have a fitted effect of over 70% in size; also: potency is read from the fitted curve at half-maximal effect
# [2] = Primary qHTS for inhibitors of nuclear receptor binding SET domain protein 2 (NSD2) in an RCH-ACV wild type WT cells (2C) (AID 1645877); conditions: RCH-ACV (leukaemia line) NSD2 WT (2C) viability, CellTiter-Glo, 72 h; series mostly up to 44.9 µM; also: nearly all actives have a fitted effect of over 70% in size; also: potency is read from the fitted curve at half-maximal effect
# [3] = Viability counterscreen for antagonist of constitutive androstane receptor (CAR) against the NCATS DSHEA and TCM libraries (AID 1794837); conditions: CAR reporter cell line viability counterscreen, qHTS; series mostly up to 40 µM;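 also: compound exposure lasted 24 h before viability reading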
# How it was run: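 Cell viability, CellTiter-Fluor, Ex/Em 405/540 nm, 1 h at 37C. HepG2-CYP2B6-hCAR, 2,500 cells/well; cpds + CITCO 48 uM final (antagonist mode), 24 h, 37C/5% CO2.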
# [4] = Viability counterscreen for agonist of constitutive androstane receptor (CAR) against the NCATS DSHEA and TCM libraries (AID 1794838); conditions: HepG2 cell viability counterscreen, CAR agonist assay, co-treated with 0.75 µM CAR antagonist; series mostly up to 40 µM
# How it was run: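 Viability by CellTiter-Fluor fluorescence, 405/540 nm, after 1 h at 37C. HepG2-CYP2B6-hCAR cells were exposed 24 h to test substances in presence of 0.75 uM PK11195 (final).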
# [5] = biological target: Nuclear receptor subfamily 1 group I member 3 (Homo sapiens) (UniProt Q14994); experiment: Primary qHTS for agonist of constitutive androstane receptor (CAR) against the NCATS DSHEA and TCM libraries (AID 1794839); conditions: CAR agonist reporter cells, qHTS luminescence, CAR antagonist co-added at 0.75 µM; series mostly up to 40 µM;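 also: HepG2 cells expressing human CAR with a CYP2B6 reporter plus PK11195 antagonist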
# Nuclear receptor subfamily 1 group I member 3 (Homo sapiens), sequence (Q14994 whole entry, looked up): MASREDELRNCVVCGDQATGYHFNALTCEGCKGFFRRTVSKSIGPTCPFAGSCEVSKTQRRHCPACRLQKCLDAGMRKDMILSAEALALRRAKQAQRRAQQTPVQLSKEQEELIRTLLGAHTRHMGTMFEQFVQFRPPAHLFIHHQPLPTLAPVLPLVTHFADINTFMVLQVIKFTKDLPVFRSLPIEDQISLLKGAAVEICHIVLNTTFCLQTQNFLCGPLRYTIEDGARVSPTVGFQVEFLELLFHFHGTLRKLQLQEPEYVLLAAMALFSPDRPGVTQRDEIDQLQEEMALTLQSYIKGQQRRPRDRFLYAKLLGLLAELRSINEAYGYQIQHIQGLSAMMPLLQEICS
# How it was run: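 Luminescence from ONE-Glo luciferase was the agonist read-out in HepG2-CYP2B6-hCAR cells exposed 24 h to test substances. Wells also held the CAR antagonist PK11195 at 0.75 µM final. Viability was by CellTiter-Fluor fluorescence.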
# [6] = HepG2 viability counterscreen (readout 2: ATP content) against the NCATS DSHEA and TCM libraries (AID 1794840); conditions: ATP content luminescence; series mostly up to 27.3 µM
# How it was run: (§1)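 1,000 HepG2 cells/well, 4 h attach; compounds ~24 h, 37C/5% CO2. Readout 1: GF-AFC 25 uM final, 30 min, fluorescence 380/510 nm. Readout 2: CellTiter-Glo, 30 min RT, luminescence.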
# [7] = HepG2 viability counterscreen (readout 1: protease activity) against the NCATS DSHEA and TCM libraries (AID 1794841); conditions: qHTS concentration series; series mostly up to 27.3 µM;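 also: cells exposed to compounds for about 24 h before the protease read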
# How it was run: as §1
# [8] = biological target: Glutathione peroxidase 1 (Homo sapiens) (UniProt P07203); experiment: Primary qHTS Assay for Inhibitors of Recombinant Selenoprotein Glutathione Peroxidase 1 (GPX1) (AID 1845191); conditions: recombinant GPX1, GR-coupled NADPH fluorescence, 15 min; series mostly up to 48.8 µM; also: nearly all actives have a fitted effect of over 65% in size; also: potency is read from the fitted curve at half-maximal effect
# Glutathione peroxidase 1 (Homo sapiens), sequence (P07203 whole entry, looked up): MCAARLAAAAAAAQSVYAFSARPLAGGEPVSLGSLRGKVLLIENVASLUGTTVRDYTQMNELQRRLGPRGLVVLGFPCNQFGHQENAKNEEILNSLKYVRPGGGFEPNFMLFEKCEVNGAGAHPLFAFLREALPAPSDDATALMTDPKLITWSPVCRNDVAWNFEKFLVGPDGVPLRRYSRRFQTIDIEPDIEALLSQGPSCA
# How it was run: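 Recombinant GPX1 (10 nM final) was preincubated with compound for 30 min at room temperature, then reacted with 1 mM GSH, 0.5 mM CHP, 0.5 mM NADPH and 100 nM glutathione reductase; NADPH fluorescence (340/450 nm) was read at 0 and 15 min.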
# [9] = biological target: Phospholipid hydroperoxide glutathione peroxidase GPX4 (Homo sapiens) (UniProt P36969); experiment: Primary qHTS Assay for Inhibitors of Recombinant Selenoprotein Glutathione Peroxidase 4 (GPX4) (AID 1845192); conditions: recombinant GPX4, GR-coupled NADPH fluorescence, 15 min; series mostly up to 50 µM; also: nearly all actives have a fitted effect of over 65% in size
# Phospholipid hydroperoxide glutathione peroxidase GPX4 (Homo sapiens), sequence (P36969 whole entry, looked up): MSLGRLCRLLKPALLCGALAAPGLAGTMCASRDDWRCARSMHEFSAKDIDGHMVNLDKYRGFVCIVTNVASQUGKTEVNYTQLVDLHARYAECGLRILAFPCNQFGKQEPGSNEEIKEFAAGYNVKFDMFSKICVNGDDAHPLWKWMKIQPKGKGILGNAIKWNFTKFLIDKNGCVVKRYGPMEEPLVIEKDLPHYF
# How it was run: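 GR-coupled readout: 100 nM GR, 1 mM GSH, 0.5 mM NADPH; NADPH fluorescence (ex 340/em 450 nm) read at t=0 and after 15 min RT. GPX4 200 nM, preincubated 30 min with compound; substrate 0.5 mM CHP.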
compound,measurement,setting,value
O=c1[nH]c2ccccc2c(=O)n1CCCl,Potency,[1],inactive
same,Potency,[2],inactive
OC[C@]1(O)OC[C@@H](O)[C@H](O)[C@@H]1O,Potency,[1],inactive
same,Potency,[2],inactive
COc1cc(C=O)ccc1O,Potency,[1],inactive
same,Potency,[2],inactive
CCOC(=O)N1CCC(Nc2ccc(Cl)cc2N)CC1,Potency,[1],13.3 µM (active)
same,Potency,[2],11.9 µM (active)
CCCCCCCCCCCC[N+](C)(C)Cc1ccccc1,Potency,[1],0.473 µM (active)
same,Potency,[2],0.473 µM (active)
CN1N=C(C(N)=O)CCC1=O,Potency,[1],inactive
same,Potency,[2],inactive
Nc1ccc(C(=O)N2CC3CC(CN(Cc4ccccc4)C3)C2)cc1,Potency,[1],inactive
same,Potency,[2],inactive
CCS(=O)(=O)c1ccc(OC)c(C(=O)OC)c1,Potency,[1],inactive
same,Potency,[2],inactive
CC(NCCC(c1ccccc1)c1ccccc1)c1ccccc1 (stereo not given),Potency,[1],18.8 µM (active)
same,Potency,[2],18.8 µM (active)
O=C1c2ccccc2CCc2ccccc21,Potency,[1],inactive
same,Potency,[2],inactive
Cc1nc([N+](=O)[O-])cn1-c1ccc([N+](=O)[O-])cc1,Potency,[1],inactive
same,Potency,[2],inactive
O=C(Nc1ccc(Cl)cc1)Nc1ccc(Cl)c(C(F)(F)F)c1,Potency,[1],4.22 µM (active)
same,Potency,[2],2.99 µM (active)
CC1(C)OC(=O)Nc2ccc(Br)cc21,Potency,[1],inactive
same,Potency,[2],inactive
O=C1CC2(CCCC2)CC(=O)N1CCNCC1COc2ccccc2O1 (stereo not given),Potency,[1],inactive
same,Potency,[2],inactive
CCCCCCCCCCCCCCCCCCN(C)C,Potency,[1],inactive
same,Potency,[2],inactive
CCN1CCCC1CN (stereo not given),Potency,[1],inactive
same,Potency,[2],inactive
COC(=O)c1ccc(NC(C)=O)cc1OC,Potency,[1],inactive
same,Potency,[2],inactive
CCCC(=O)Nc1ccc(O)c(C(C)=O)c1,Potency,[1],inactive
same,Potency,[2],inactive
CC(=O)c1cc2ccccc2s1,Potency,[1],inactive
same,Potency,[2],inactive
Cn1c(=O)c2c(ncn2CC(=O)O)n(C)c1=O,Potency,[1],inactive
same,Potency,[2],inactive
CC(CCc1ccc2c(c1)OCO2)NN (stereo not given),Potency,[1],inactive
same,Potency,[2],inactive
O=C(O)CCCC[C@@H]1SC[C@@H]2NC(=O)N[C@@H]21,outcome,[3],inactive
same,outcome,[4],inactive
same,outcome,[5],inactive
same,outcome,[6],inactive
same,outcome,[7],inactive
CCN(CC)C(=O)C1CN2CCc3cc(OC)c(OC)cc3C2CC1OC(C)=O (stereo not given),Potency,[1],inactive
same,Potency,[2],inactive
same,Potency,[8],inactive
same,Potency,[9],inactive
CC(=O)N(CC(O)CO)c1c(I)c(C(=O)NCCO)c(I)c(C(=O)NCC(O)CO)c1I (stereo not given),Potency,[1],inactive
same,Potency,[2],inactive
same,Potency,[8],inactive
same,Potency,[9],inactive
Cc1cccc(N(C)C(=S)Oc2ccc3c(c2)CCC3)c1,Potency,[1],inactive
same,Potency,[2],inactive
same,Potency,[8],inactive
COc1cc(NS(=O)(=O)c2ccc(N)cc2)nc(C)n1,Potency,[1],inactive
same,Potency,[2],inactive
same,Potency,[8],inactive
CN1CCCN=C1/C=C/c1cccs1,Potency,[1],inactive
same,Potency,[2],inactive
same,Potency,[8],inactive
CC(=O)N(CC(=O)N(C)C)c1ccccc1,Potency,[1],inactive
same,Potency,[2],inactive
same,Potency,[8],inactive
same,Potency,[9],inactive
CCC(C(=O)OCCN1CCOC(c2ccccc2)C1C)c1ccccc1 (stereo not given),Potency,[1],inactive
same,Potency,[2],inactive
same,Potency,[8],inactive
same,Potency,[9],inactive
CC1(C)S[C@@H]2[C@H](NC(=O)C(c3ccccc3)S(=O)(=O)O)C(=O)N2[C@H]1C(=O)O (stereo not given in full),Potency,[1],inactive
same,Potency,[2],inactive
same,Potency,[8],inactive
Nc1c(I)cc(I)c(C(=O)N(CCC(=O)O)c2ccccc2)c1I,Potency,[1],inactive
same,Potency,[2],inactive
same,Potency,[8],inactive
same,Potency,[9],inactive
C[C@@H]1CCC[C@H](C)N1CCCC(O)(c1ccccc1)c1ccccn1 (stereo not given in full),Potency,[1],inactive
same,Potency,[2],inactive
same,Potency,[8],inactive
same,Potency,[9],inactive
Cc1ncc(CO)c(CO)c1O,Potency,[1],inactive
same,Potency,[2],inactive
same,Potency,[8],inactive
same,Potency,[9],inactive
COc1cc(C(=O)NC2CCCNC2)cc(OC)c1OC (stereo not given),Potency,[1],inactive
same,Potency,[2],inactive
same,Potency,[8],12.8 µM (active)
CC(C)(Oc1ccc(Cl)cc1)C(=O)OCCCOC(=O)C(C)(C)Oc1ccc(Cl)cc1,Potency,[1],inactive
same,Potency,[2],inactive
same,Potency,[8],inactive
same,Potency,[9],inactive
CCCC(=O)O[C@]1(C(=O)CC)CC[C@H]2[C@@H]3CCC4=CC(=O)CC[C@]4(C)[C@H]3[C@@H](O)C[C@@]21C,Potency,[1],inactive
same,Potency,[2],inactive
same,Potency,[8],inactive
Fc1ccc(C(c2ccc(F)cc2)N2CCNCC2)cc1,Potency,[1],inactive
same,Potency,[2],inactive
same,Potency,[8],inactive

# Source: PubChem BioAssay (NCATS)
